PubChem BioAssay (NCATS)
Unmarked numbers belong to inactive results. Inconclusive results are not listed. A call without a number means that no potency is given here. Active and inactive are the calls of the source. Unless noted, the call rests on the fitted dose curve; in most records, active means well fitted curve in the direction sought with a large enough effect; inconclusive means small, poorly fitted or top-dose-only effect, or another doubt; inactive means no such curve, though single readings can be large; an effect the other way counts as inactive or inconclusive.

Key:
[1] = target: Cytochrome P450 1A2 (Homo sapiens) (UniProt P05177); assay: p450-cyp1a2 (AID 410; calls by dose curve)
Summary of the method: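 O-Demethylation of luciferin 6' methyl ether by human CYP1A2 is monitored as luciferase luminescence. Substrate sits at Km (100uM); enzyme is 20nM. Values are scaled to 57 uM furafylline as maximal inhibition.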

[2] = NFAT Signaling Pathway (AID 444; active means well fitted curve in either direction with a large enough effect, not every such curve was filed as active;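 further: carbachol stimulus at about its EC50 of 1 µM final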); conditions: Jurkat NFAT-bla M1, carbachol, beta-lactamase ratio, 5 h; at 17.2 µM (top of the series) unless noted
Summary of the method: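 Jurkat cells with NFAT-driven β-lactamase reporter and co-expressed M1 receptor, stimulated with carbachol (final 1 uM, ~EC50), compound titration, 5 h at 37 °C. CCF4 loaded 1 h at RT; 460/530 nm ratio gave %activity and AC50.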

[3] = target: Glucocorticoid receptor (Homo sapiens) (UniProt P04150); assay: GR-GFP Redistribution (AID 450;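 active means compounds whose dose series gives a full or clear partial fitted curve of increased nuclear translocation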; further: potency means the concentration at half of the fitted maximal effect); conditions: U2OS GR-GFP nuclear translocation, laser cytometry, 2 h
[4] = target: Glucocorticoid receptor (Homo sapiens) (UniProt P04150); assay: GR-EFC Redistribution (AID 451; calls by dose curve; further: potency means the concentration at half of the fitted maximal effect); conditions: CHO-K1 GR-EFC translocation, beta-gal luminescence, 2 h
Summary of the method: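 CHO-K1 cells expressing nuclear EA and GR-ED fragments of b-gal; compounds titrated up to 46 uM final, 2 h at 37 C. GR nuclear translocation read as complemented b-gal luminescence after 1 h RT detection.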

[5] = target: Mitogen-activated protein kinase 10 (Mus musculus) (UniProt Q61831); assay: JNK3 AlphaScreen Assay (AID 530; active means well fitted curve in either direction with a large enough effect, not every such curve was filed as active;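 further: kinase came from lysate of stimulated human HepG2 cells; signal reports phosphorylation of biotinylated GST-cJun 1-79 at Ser73 with 10 µM ATP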)
Summary of the method: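 Activity was read by AlphaScreen after JNK3-containing HepG2 lysate (cytokine pre-activated) phosphorylated biotinylated GST-cJun with 10 uM ATP at room temperature. Phospho-Ser73 cJun antibody with Protein-A acceptor beads provided detection.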

[6] = target: 3',5'-cyclic-AMP phosphodiesterase 4B (Homo sapiens) (UniProt Q07343); assay: qHTS Assay for Inhibitors of PDE-IV (AID 607; active means well fitted activation curve with a large enough effect in the main read-out, with a control signal flat, not every such curve was filed as active)
Summary of the method: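 ACTOne HEK293 cells carry a modified cAMP-gated CNG channel and express endogenous PDE4; plated 1000 cells/well, compounds up to 22.9 uM final. Membrane-potential dye fluorescence (ex 535/em 590) was read; parental cells received 10 uM forskolin + 100 uM RO 20-1724.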

[7] = target: Cytochrome P450 3A4 (Homo sapiens) (UniProt P08684); assay: qHTS Assay for Inhibitors and Substrates of Cytochrome P450 3A4 (AID 884); further: potency means the concentration at half of the fitted maximal effect; nearly all actives have a fitted effect of over 50% in size
Summary of the method: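 Luminescent readout of luciferin produced by CYP3A4 (20 nM) dealkylation of Luciferin-PPXE, 25 uM (its KM). NADPH-driven reaction ran 60 min at RT after 10 min compound preincubation; data scaled to 57 uM ketoconazole as 100% inhibition.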

[8] = target: Cytochrome P450 3A4 (Homo sapiens) (UniProt P08684); assay: qHTS Assay for Activators of Cytochrome P450 3A4 (AID 885); further: nearly all actives have a fitted effect of over 65% in size
Summary of the method: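 CYP3A4 activity: Luciferin-PPXE O-dealkylation, 25uM substrate, 200mM KPO4, RT throughout. Read-out is luciferase luminescence; higher values reflect activation.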

[9] = target: Ubiquitin carboxyl-terminal hydrolase 1 (Homo sapiens) (UniProt O94782); assay: Inhibitors of USP1/UAF1: Pilot qHTS (AID 504865); further: potency means the concentration at half of the fitted maximal effect; nearly all actives have a fitted effect of over 35% in size
Summary of the method: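 Kinetic fluorescence assay: 1nM USP1/UAF1, 15 min compound preincubation, then 150nM Ub-Rho; 480/540 nm.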

[10] = AP1 Signaling Pathway (AID 357; active means well fitted curve in either direction with a large enough effect, not every such curve was filed as active;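 further: ME-180 reporter cells stimulated with EGF at its EC50 level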); conditions: ME-180 (cervical carcinoma) AP-1-bla reporter, EGF-induced, beta-lactamase ratio, 5 h; at 17.2 µM (top of the series) unless noted
Summary of the method: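 Titration-series screen for positive or negative modulators of EC50 EGF-induced signaling in ME-180 cells carrying an AP-1-driven beta-lactamase reporter. After 5 hours at 37 degrees Celsius, CCF4 460nm/530nm emission ratio gave %Activity; AC50 values derived.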

[11] = target: Guanine nucleotide-binding protein G(i) subunit alpha-1 (Homo sapiens) (UniProt P63096); assay: qHTS Assay for Inhibitors of RGS12 GoLoco Motif Activity (Green Fluorophore) (AID 879);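 further: negative values mean loss of peptide binding seen as reduced polarization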
Summary of the method: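 A drop in FITC polarization marked displacement of the FITC-tagged RGS12 GoLoco peptide (10 nM) from Gαi1 (50 nM). Compounds were incubated 10 min at room temperature in Tris pH 7.5 buffer containing 150 mM NaCl, 0.1 mM GDP and 0.05% NP40; unlabeled peptide titration served as control.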

[12] = target: Cytochrome P450 2C19 (Homo sapiens) (UniProt P33261); assay: qHTS Assay for Inhibitors and Substrates of Cytochrome P450 2C19 (AID 899); further: nearly all actives have a fitted effect of over 60% in size; further: potency means the concentration at half of the fitted maximal effect
Summary of the method: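 Signal comes from luciferase acting on luciferin released by CYP2C19-mediated hydroxylation of Luciferin-H EGE, 10uM (KM). Assay mix: 5nM enzyme, 50mM KPO4; 60 min at 37C with NADPH regeneration. Data normalized against 57uM ketoconazole.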

[13] = target: Pyruvate kinase PKM (Homo sapiens) (UniProt P14618); assay: qHTS Assay for Activators of Human Muscle Pyruvate Kinase (AID 954; active means well fitted curve in the direction sought with a large enough effect, not every such curve was filed as active)
Summary of the method: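 A coupled luminescent readout tracked ATP made from ADP by purified PKM2. Final conditions included 0.1 nM enzyme, PEP and ADP at 0.5 and 0.1 mM, pH 7.2 imidazole buffer with BSA, and a one-hour room-temperature reaction.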

[14] = target: Alpha-galactosidase (Coffea arabica) (UniProt Q42656); assay: Counterscreen for Glucocerebrosidase Inhibitors: qHTS Assay for Coffee Bean alpha-Galactosidase at pH 4.5 (AID 957)
Summary of the method: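 Enzyme is added first (2 nM final), then compounds titrated from 0.7 nM to 77 uM, then 80 uM 4-methylumbelliferyl alpha-D-galactopyranoside; after 20 min at room temperature a pH 10 NaOH/glycine stop precedes fluorescence reading at 365/440 nm.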

[15] = target: Alpha-galactosidase A (Homo sapiens) (UniProt P06280); assay: Counterscreen for Glucocerebrosidase Inhibitors: qHTS Assay for Human alpha-Galactosidase at pH 4.5 (AID 992)
Summary of the method: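 Citrate buffer pH 4.5, Tween-20 0.005%. Enzyme 2 nM, substrate 80 uM, 20 min RT. Stop pH 10. Fluorescence Ex 365/Em 440. AC50 by Hill fit.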

[16] = target: alpha-glucosidase (Oryza sativa, rice) (UniProt Q653V4); assay: Counterscreen for Glucocerebrosidase Inhibitors: qHTS Assay for Rice alpha-Glucosidase at pH 5.0 (AID 997)
Summary of the method: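 Endpoint fluorogenic assay at pH 5.0: compounds (0.7 nM to 77 uM) titrated against 4 nM rice enzyme and 400 uM 4-MU-alpha-glucoside for 20 min at room temperature; NaOH/glycine stop, read ex 365/em 440 nm, Hill-fitted AC50.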

[17] = target: Cytochrome P450 2C9 (Homo sapiens) (UniProt P11712); assay: qHTS Assay for Inhibitors and Substrates of Cytochrome P450 2C9 (AID 883); further: nearly all actives have a fitted effect of over 60% in size
Summary of the method: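 Signal: luciferase luminescence reporting luciferin produced by CYP2C9. Conditions: 10nM enzyme, Luciferin-H 100uM at KM, 25mM KPO4, 37C, 60 min NADPH-driven reaction. Reference: 57uM sulphaphenazole as 100% inhibition.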

[18] = target: Cytochrome P450 2D6 (Homo sapiens) (UniProt P10635); assay: qHTS Assay for Inhibitors and Substrates of Cytochrome P450 2D6 (AID 891); further: potency means the concentration at half of the fitted maximal effect; nearly all actives have a fitted effect of over 60% in size
Summary of the method: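 Luminescent read-out of luciferin formed by 5 nM human CYP2D6 demethylating 30 uM Luciferin-ME EGE (Km level) over 60 min at room temperature after NADPH regeneration addition. Data normalized to full inhibition by 1.43 uM quinidine.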

Glucocorticoid receptor (Homo sapiens), sequence (P04150 whole entry, looked up, the tested form may be a part): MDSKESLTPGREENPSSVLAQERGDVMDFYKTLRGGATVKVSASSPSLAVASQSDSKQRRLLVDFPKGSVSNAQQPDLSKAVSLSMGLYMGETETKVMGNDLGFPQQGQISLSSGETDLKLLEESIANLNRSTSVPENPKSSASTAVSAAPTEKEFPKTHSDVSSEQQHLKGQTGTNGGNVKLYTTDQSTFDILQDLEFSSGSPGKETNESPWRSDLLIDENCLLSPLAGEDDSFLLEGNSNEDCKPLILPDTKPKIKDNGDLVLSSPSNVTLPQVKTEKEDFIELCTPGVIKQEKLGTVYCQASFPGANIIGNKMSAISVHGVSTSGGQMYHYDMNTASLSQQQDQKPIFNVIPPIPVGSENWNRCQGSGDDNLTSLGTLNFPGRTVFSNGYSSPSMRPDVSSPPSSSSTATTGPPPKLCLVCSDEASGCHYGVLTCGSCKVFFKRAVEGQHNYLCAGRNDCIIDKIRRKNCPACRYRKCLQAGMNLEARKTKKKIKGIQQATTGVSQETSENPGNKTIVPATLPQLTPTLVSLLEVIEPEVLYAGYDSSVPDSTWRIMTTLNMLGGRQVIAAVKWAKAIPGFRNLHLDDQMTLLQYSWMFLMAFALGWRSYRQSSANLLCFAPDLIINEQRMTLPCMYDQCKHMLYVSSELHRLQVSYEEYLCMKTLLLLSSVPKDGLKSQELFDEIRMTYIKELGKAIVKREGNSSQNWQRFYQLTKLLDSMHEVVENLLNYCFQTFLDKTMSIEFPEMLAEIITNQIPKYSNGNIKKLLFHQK
Cytochrome P450 1A2 (Homo sapiens), sequence (P05177 whole entry, looked up): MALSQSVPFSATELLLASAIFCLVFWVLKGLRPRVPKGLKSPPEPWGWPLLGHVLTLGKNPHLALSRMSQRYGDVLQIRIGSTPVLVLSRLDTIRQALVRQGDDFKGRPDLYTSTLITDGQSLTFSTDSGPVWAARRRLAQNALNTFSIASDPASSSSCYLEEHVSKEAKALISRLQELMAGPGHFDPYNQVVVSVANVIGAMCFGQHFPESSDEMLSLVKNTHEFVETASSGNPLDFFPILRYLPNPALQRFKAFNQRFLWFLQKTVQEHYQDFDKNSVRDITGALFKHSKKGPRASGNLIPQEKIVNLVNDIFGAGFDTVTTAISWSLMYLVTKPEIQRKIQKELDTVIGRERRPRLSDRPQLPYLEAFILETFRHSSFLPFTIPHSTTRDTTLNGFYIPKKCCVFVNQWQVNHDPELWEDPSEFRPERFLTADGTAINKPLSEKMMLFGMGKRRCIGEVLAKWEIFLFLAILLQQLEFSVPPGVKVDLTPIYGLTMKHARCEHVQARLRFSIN
Cytochrome P450 2C19 (Homo sapiens), sequence (P33261 whole entry, looked up): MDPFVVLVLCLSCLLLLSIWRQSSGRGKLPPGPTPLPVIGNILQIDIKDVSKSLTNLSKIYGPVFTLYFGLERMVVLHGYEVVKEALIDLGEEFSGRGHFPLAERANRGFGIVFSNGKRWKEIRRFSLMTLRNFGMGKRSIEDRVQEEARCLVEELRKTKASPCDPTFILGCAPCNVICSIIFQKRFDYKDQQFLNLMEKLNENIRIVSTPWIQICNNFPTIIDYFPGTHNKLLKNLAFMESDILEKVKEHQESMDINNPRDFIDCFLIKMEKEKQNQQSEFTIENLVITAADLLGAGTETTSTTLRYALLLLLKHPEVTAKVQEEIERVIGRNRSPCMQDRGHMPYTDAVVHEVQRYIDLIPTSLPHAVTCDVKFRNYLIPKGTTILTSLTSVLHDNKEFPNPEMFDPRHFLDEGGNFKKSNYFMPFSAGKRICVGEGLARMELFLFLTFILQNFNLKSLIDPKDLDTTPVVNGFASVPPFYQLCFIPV
3',5'-cyclic-AMP phosphodiesterase 4B (Homo sapiens), sequence (Q07343 whole entry, looked up): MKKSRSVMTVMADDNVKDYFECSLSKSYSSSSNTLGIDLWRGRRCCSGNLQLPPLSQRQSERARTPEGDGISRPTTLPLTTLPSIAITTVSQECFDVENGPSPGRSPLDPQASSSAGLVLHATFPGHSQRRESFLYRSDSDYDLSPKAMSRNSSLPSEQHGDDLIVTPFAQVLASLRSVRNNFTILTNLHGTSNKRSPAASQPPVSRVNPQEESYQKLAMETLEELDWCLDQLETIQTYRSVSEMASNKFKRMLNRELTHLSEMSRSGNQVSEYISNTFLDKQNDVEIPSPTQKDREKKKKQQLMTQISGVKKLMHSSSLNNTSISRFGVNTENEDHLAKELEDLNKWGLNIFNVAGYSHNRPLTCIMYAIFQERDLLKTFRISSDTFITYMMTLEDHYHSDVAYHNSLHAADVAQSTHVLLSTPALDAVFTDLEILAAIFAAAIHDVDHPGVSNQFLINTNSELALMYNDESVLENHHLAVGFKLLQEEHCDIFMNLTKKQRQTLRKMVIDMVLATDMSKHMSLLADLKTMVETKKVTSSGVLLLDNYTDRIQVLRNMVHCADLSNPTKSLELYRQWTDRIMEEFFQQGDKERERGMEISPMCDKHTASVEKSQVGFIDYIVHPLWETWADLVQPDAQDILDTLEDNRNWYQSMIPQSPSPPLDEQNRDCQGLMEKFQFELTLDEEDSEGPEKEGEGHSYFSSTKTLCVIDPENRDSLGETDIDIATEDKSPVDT
Cytochrome P450 3A4 (Homo sapiens), sequence (P08684 whole entry, looked up): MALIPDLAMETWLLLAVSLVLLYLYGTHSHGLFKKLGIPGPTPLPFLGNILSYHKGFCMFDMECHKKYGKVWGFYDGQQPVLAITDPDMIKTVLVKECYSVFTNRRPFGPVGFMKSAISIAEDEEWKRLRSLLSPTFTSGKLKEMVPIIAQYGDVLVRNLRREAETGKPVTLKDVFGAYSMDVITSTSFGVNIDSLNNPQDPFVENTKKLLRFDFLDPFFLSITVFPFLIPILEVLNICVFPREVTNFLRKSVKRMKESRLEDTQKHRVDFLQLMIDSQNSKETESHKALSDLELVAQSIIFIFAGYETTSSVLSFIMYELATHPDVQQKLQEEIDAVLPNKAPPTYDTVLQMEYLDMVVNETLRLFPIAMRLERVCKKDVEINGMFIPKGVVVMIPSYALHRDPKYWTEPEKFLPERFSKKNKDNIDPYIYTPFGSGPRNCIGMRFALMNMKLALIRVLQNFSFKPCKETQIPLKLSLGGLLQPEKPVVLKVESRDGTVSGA
Cytochrome P450 2C9 (Homo sapiens), sequence (P11712 whole entry, looked up): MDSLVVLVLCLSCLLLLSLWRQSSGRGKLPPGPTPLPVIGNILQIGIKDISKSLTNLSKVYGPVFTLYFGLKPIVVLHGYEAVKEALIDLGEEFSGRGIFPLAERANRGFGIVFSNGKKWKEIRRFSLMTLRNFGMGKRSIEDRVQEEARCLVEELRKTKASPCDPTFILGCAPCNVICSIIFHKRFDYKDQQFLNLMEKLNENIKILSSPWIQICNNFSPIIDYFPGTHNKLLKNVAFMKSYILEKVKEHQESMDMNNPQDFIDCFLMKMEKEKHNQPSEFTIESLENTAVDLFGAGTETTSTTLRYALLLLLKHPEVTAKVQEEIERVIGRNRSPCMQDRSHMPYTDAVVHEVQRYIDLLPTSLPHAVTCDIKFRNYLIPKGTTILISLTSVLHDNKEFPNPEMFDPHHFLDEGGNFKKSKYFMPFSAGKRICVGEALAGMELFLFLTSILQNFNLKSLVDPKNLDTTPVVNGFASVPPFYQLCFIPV
Ubiquitin carboxyl-terminal hydrolase 1 (Homo sapiens), sequence (O94782 whole entry, looked up): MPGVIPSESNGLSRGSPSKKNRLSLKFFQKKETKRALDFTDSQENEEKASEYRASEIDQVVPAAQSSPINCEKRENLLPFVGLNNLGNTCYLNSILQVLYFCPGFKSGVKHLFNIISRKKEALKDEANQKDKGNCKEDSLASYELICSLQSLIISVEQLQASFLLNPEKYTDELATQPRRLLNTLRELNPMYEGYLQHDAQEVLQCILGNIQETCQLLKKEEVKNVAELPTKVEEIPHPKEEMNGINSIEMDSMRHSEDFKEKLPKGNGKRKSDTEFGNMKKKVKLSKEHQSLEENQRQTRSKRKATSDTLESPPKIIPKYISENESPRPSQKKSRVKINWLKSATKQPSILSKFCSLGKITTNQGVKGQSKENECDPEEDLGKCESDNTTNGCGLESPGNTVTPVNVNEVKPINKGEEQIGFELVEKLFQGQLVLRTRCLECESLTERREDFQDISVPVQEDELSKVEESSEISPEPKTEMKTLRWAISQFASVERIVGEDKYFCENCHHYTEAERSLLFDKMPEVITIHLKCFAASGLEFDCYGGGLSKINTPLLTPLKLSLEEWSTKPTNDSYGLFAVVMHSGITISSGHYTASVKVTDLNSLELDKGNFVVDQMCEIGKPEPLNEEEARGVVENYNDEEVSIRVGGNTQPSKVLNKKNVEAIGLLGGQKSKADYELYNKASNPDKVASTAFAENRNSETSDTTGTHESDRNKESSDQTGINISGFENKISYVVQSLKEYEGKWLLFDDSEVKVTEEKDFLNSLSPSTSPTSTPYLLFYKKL
Guanine nucleotide-binding protein G(i) subunit alpha-1 (Homo sapiens), sequence (P63096 whole entry, looked up): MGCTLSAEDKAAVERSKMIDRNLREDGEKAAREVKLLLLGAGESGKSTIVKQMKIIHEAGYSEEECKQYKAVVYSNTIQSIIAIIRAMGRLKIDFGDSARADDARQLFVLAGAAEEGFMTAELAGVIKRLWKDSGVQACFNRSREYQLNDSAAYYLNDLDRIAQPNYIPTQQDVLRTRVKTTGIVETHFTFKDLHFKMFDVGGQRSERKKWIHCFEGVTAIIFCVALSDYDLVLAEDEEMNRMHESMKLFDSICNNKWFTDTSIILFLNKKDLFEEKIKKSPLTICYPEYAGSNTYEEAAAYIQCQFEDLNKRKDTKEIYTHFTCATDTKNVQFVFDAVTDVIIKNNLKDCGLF

Q: Which Potency [1] does the source give for `CCCCCC[C@H]1C(=O)O[C@H](C)[C@H](NC(=O)c2cccc(NC=O)c2O)C(=O)O[C@@H](C)[C@H]1OC(=O)CC(C)C` here?
A: inactive

Q: And the activity change, negative = inhibition [2]?
A: -34.3%

Q: What about the Potency [3] of the same molecule?
A: > 20.6 µM

Q: What about the Potency [4] of the same molecule?
A: > 20.6 µM

Q: And the outcome [5]?
A: inactive

Q: What about the outcome [6] of the same molecule?
A: inactive

Q: What about the Potency [7] of the same molecule?
A: 5.01 µM (active)

Q: What about the Potency [8] of the same molecule?
A: inactive

Q: And the Potency [9]?
A: 28.2 µM (active)

Q: For `C=C(C)[C@H]1Cc2c(ccc3c2O[C@H]2COc4cc(OC)c(OC)cc4[C@@H]2C3=O)O1`, which activity change, negative = inhibition [10] is on record?
A: 7.51% [at 38 µM]

Q: What about the Potency [3] of the same molecule?
A: > 46 µM

Q: And the Potency [4]?
A: > 46 µM

Q: What about the outcome [5] of the same molecule?
A: inactive

Q: And the outcome [6]?
A: inactive

Q: And the Potency [11]?
A: inactive

Q: And the Potency [12]?
A: 2.51 µM (active)

Q: And the outcome [13]?
A: inactive

Q: And the outcome [14]?
A: inactive

Q: And the outcome [15]?
A: inactive

Q: What about the outcome [16] of the same molecule?
A: inactive

Q: Which Potency [1] does the source give for `CC[C@H]1CN2CC[C@@H]1C[C@@H]2[C@H](O)c1ccnc2ccccc12` here?
A: inactive

Q: What about the Potency [3] of the same molecule?
A: > 46 µM

Q: And the Potency [4]?
A: > 46 µM

Q: What about the outcome [5] of the same molecule?
A: inactive

Q: What about the outcome [6] of the same molecule?
A: inactive

Q: And the Potency [17]?
A: inactive

Q: And the Potency [18]?
A: 3.16 µM (active)

Q: And the Potency [12]?
A: inactive

Q: Which Potency [1] does the source give for `CC[C@@]12CCCN3CC[C@@]4(c5ccc(OC)c(O)c5N(C(C)=O)[C@H]4CC1)[C@H]32` here?
A: inactive

Q: And the Potency [3]?
A: > 46 µM

Q: What about the Potency [4] of the same molecule?
A: > 46 µM

Q: What about the outcome [5] of the same molecule?
A: inactive

Q: What about the outcome [6] of the same molecule?
A: inactive

Q: And the Potency [17]?
A: inactive

Q: What about the Potency [12] of the same molecule?
A: 0.794 µM (active)
